# Test results taken from PubChem BioAssay (EPA / NIEHS).
# Inconclusive results are not listed. The source made the active and inactive calls. The calls were made as follows: active = hit-call score of the fitted dose curve at least 0.9, where 1 is the maximum; inconclusive = response in the unintended direction; inactive = score below 0.9.
# Biological target: Adra2b (gene 24174) (UniProt P19328)
# Experiment: NVS_GPCR_rmAdra2B: NovaScreen (NVS) G Protein-Coupled Receptor Assay for hybird cells Adrenergic, Alpha 2B Receptor (Adra2B) (AID 2283306)
# Outline: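 Compounds screened first at 25 uM in duplicate, with actives followed up in concentration-response; specific radioligand displacement from hybrid neuroglioma/blastoma cell membrane preparations measured by filter scintillation counting after 1 h, normalized to DMSO.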
# Chain of Adra2b (gene 24174) (P19328 whole entry, looked up): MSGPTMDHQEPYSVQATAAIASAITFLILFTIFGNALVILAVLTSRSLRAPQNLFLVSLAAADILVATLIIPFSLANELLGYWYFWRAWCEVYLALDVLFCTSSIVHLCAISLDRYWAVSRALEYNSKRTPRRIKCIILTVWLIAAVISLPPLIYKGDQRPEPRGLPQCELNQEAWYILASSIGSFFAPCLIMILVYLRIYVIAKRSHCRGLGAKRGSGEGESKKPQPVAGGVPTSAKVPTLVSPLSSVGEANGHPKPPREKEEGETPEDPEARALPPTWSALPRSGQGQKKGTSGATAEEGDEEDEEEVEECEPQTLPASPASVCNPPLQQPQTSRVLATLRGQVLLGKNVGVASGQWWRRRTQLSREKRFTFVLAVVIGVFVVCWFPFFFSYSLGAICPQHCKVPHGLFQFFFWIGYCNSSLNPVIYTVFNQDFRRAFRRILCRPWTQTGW
Compound,AC50,outcome
C[Si](Cn1cncn1)(c1ccc(F)cc1)c1ccc(F)cc1,25 µM (active),
COc1ccc(C(=CC(=O)N2CCOCC2)c2ccc(Cl)cc2)cc1OC,11.7 µM (active),
CCC(=O)Nc1ccc(Cl)c(Cl)c1,,inactive
CC[C@H](C)[C@H]1O[C@]2(C=C[C@@H]1C)C[C@@H]1C[C@@H](C/C=C(\C)[C@@H](O[C@H]3C[C@H](OC)[C@@H](O[C@H]4C[C@H](OC)[C@@H](NC)[C@H](C)O4)[C@H](C)O3)[C@@H](C)/C=C/C=C3\CO[C@@H]4[C@H](O)C(C)=C[C@@H](C(=O)O1)[C@]34O)O2,34.8 µM (active),

# Biological target: rat Neurotensin Receptor (NTS), Ntsr1 (gene 366274) (UniProt P20789)
# Experiment: NVS_GPCR_rNTS: NovaScreen (NVS) G Protein-Coupled Receptor Assay for rat Neurotensin Receptor (NTS) (AID 2283308)
# Outline: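 Single-point duplicates at 25 uM, then concentration series to 50 uM max for hits, measured radioligand displacement on rat forebrain membrane preparations. Bound label counted by filtration scintillation at 1 h; signal loss relative to DMSO fitted.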
# Chain of rat Neurotensin Receptor (NTS), Ntsr1 (gene 366274) (P20789 whole entry, looked up): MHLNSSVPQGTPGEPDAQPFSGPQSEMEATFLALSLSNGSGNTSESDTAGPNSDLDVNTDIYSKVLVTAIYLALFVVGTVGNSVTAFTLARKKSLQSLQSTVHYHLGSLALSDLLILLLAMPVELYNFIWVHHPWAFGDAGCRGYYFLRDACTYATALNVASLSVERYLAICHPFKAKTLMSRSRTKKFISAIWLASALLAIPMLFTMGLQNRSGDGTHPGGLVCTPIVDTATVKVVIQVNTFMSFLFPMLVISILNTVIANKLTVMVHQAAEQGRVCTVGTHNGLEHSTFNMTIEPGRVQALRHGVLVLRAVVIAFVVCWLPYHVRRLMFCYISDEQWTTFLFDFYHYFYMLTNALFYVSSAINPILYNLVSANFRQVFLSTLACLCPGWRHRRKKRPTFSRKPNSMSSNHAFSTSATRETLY
row,Compound,outcome
1,C=C(C)[C@H]1Cc2c(ccc3c2O[C@@H]2COc4cc(OC)c(OC)cc4[C@@H]2C3=O)O1,inactive
2,CC1=NNC(=O)N(/N=C/c2cccnc2)C1,inactive
3,CCOP(=O)(OCC)Oc1cc(C)nc(C(C)C)n1,inactive
4,CCOP(=S)(OCC)Oc1cc(C)nc(C(C)C)n1,inactive
5,CCCCSP(=O)(SCCCC)SCCCC,inactive
6,S=C1NCCN1,inactive
